# Most compounds without a hit are left out; they make up all but 17% or so of the library.
# DT40 TDP1 CPT – growth inhibition of DT40 Tdp1-/-;hTDP1 cells with camptothecin (screen for TDP1 inhibitors); chicken DT40 Tdp1-/-;hTDP1 cells + 20 nM CPT, ATP luminescence, 48 h; Potency, µM (doses to about 46.2 µM), inactives show at the highest dose activity change, negative = growth inhibition, usual class: inhibitors; 420,000 tested, 12% active; note: % is set by controls: 0 for no effect and ±100 for the full control effect; nearly all actives have a fitted effect of over 55% in size
#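 Chicken DT40 Tdp1-/- cells complemented with human TDP1, 400 cells/well, exposed to compounds plus 20 nM camptothecin for at least 48 h at 37 C; viability read as ATP content by CellTiter-Glo luminescence.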
# ClpP mod – qHTS Assay for Activators of ClpP | ATP-dependent Clp protease proteolytic subunit (Bacillus subtilis (strain 168)), P80244 | Potency, µM (doses to about 57.5 µM), for inactives: at the highest dose activity change, negative = active | AID 651965, 2013 | purified B. subtilis ClpP, FRET peptide cleavage, 20 min | 340,000 tested, 1.9% active; active = well fitted falling curve with a large enough effect; inconclusive = small, poorly fitted or top-dose-only effect; inactive = no such curve, though single readings can be large or run the other way; note: the source files actives as falling curves though it sought activators and does not explain the sign; nearly all actives have a fitted effect of over 65% in size
# Target sequence (P80244 whole entry, looked up): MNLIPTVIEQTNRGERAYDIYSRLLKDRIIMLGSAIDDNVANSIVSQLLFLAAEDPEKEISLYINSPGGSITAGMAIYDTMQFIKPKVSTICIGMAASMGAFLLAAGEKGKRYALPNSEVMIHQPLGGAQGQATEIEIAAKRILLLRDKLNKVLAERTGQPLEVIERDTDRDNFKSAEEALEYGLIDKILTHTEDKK
#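 Purified B. subtilis ClpP, 10 microg/mL final in Tris/HCl pH8 with KCl, BSA, glycerol and Tween-20, cleaved an Abz/nitrotyrosine-quenched decapeptide. Fluorescence (ex 320, em 430) was read at 0 and 20 min at room temperature. Delta was normalized to 5.8 microM ADEP and DMSO/no-enzyme controls.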
# TDP1 block – blocks human tyrosyl-DNA phosphodiesterase 1; AID 485290; Potency, µM (doses to about 130 µM), for inactives: top-dose activity change, negative = inhibition, hits mostly inhibitors; 350,000 tested, 0.28% active; recombinant TDP1, AlphaScreen DNA substrate cleavage; note: % is set by controls: 0 for no effect and ±100 for the full control effect; nearly all actives have a fitted effect of over 40% in size
#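 Here, a 5' biotin and 3' phosphotyrosine-FITC DNA oligonucleotide reports Tdp1 activity: intact substrate bridges AlphaScreen beads, while cleavage leaves a 3' phosphate and drops signal. All incubations at room temperature.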
# DT40 TDP1 no CPT – qHTS for Inhibitors of human tyrosyl-DNA phosphodiesterase 1 (TDP1): qHTS in cells in absence of CPT. DT40 Tdp1-/- hTDP1 cells, no CPT, ATP luminescence, 48 h. Potency, µM (highest dose often 46.2 µM), for inactives: at the top dose activity change, negative = growth inhibition, actives largely listed as inhibitors. 420,000 tested, 15% active. AID 686978, 2013; note: % is set by controls: 0 for no effect and ±100 for the full control effect; nearly all actives have a fitted effect of over 55% in size
#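 Cells were dispensed at 400 per well, compounds added by pin tool, plates incubated ≥48 hr at 37 °C, then CellTiter-Glo added for 30 min at room temperature before luminescence reading. Line: DT40 Tdp1-/- complemented with hTDP1; camptothecin omitted.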
# An asterisk follows results filed as active; ? = inconclusive; . = not tested or not shown; ! = not active in a repeat; [ ] = remark or other dose. Unless noted, calls come from the whole dose curve; as a rule, active = well fitted curve in the direction sought with a large enough effect; inconclusive = small, poorly fitted or top-dose-only effect, or another doubt; inactive = no such curve, though single readings can be large; an effect the other way counts as inactive or inconclusive. Potency is the fitted concentration of half-maximal effect.
SMILES,DT40 TDP1 CPT,ClpP mod,TDP1 block,DT40 TDP1 no CPT
CCN(c1ccccc1)c1nnc(NC(=O)Nc2ccccc2F)s1,?,-0.7%,0.0%,2.59µM*
COc1ccc(Nc2ncccc2C(=O)NCc2ccccc2)cc1,-1.4%,-3.0%,9.8%,-29.0%
CC(C)c1cccc(-c2ccc3c(c2)S(=O)(=O)c2cccc(C(=O)NCc4ccco4)c2C3=O)c1,?,1.5%,44.7µM*,?
Cc1sc(/C=C2\C(=O)ON=C2c2ccccc2)cc1Br,.,.,0.0%,.
Cc1ccc(C)c(NC(=O)CN(C)C(=O)C2=NNC(=O)CC2)c1,6.6%,-1.8%,-0.4%,1.1%
CCCCCCn1c(=O)n2n(c1=O)C[C@]1(OC(=O)NC3CCCC3)CN(S(=O)(=O)c3ccc(C)cc3)C[C@]1(O)C2,?,0.2%,.,23.1µM*
CON(C)S(=O)(=O)NC(=O)C1=C(N2CCCC2)COC1=O,1.3%,-0.5%,0.7%,-1.2%
S=C(Nc1ccccc1Oc1ccccc1)NC1CCCC1,?,-1.8%,5.5%,18.4µM*
Cc1ccc(Cc2c(-c3ccc(Cl)cc3)nc3c(Cl)cc(C(F)(F)F)cn23)cc1,?,-8.5%,.,18.4µM*
S=C(NCCc1ccncc1)Nc1ccccc1,-25.3%,.,4.8%,-27.4%
Cc1ccc(NC(=O)Cc2cc(C(=O)O)c3ccccc3n2)c(C)c1,14.6µM*,-7.0%,0.0%,20.6µM*
O=C(NCc1ccccc1Cl)c1ccc(CSCc2cccc(F)c2)o1,25.9µM*,-2.2%,-5.7%,?
COC(=O)NCC(c1ccc2c(c1)OCO2)N1CCN(c2ccc(OC)cc2)CC1 (stereo not drawn),?,-4.6%,6.5%,?
COc1cccc(-c2cc(C(=O)Nc3ccc4c(c3)OCCO4)c3ccccc3n2)c1,.,.,3.2%,.
CCCCCCCCN1C(=O)[C@H](CC(=O)NCCCN2CCCC2=O)C[C@@]2(C(=O)OC)CC(C)(C)CC=C12,13µM*,2.1%,.,13µM*
N#C/C(=C\c1cc(Cl)cc(Cl)c1O)C(=O)NC1CCCCC1,20.6µM*,?,0.0%,?
Cc1ccc(OCC(=O)Nc2ccc3nc(SCC(N)=O)sc3c2)cc1,-17.4%,0.4%,4.7%,-23.1%
C=CC[C@@H](CC(=O)N[C@H](CO)Cc1ccccc1)C(=O)N[C@@H](COC(=O)[C@@H](CC=C)CC(=O)OC(C)(C)C)Cc1c[nH]c2ccccc12,16.4µM*,-1.5%,1.3%,?
CCOc1cc(CNCc2cccnc2)ccc1OCC(=O)NC(C)(C)C,-15.3%,0.9%,1.2%,-17.7%
CCOc1ccc(CCNC(=O)C2=C(C)C(=O)OC23CCC(C)CC3)cc1 (stereo not drawn),-10.0%,1.3%,1.3%,-29.4%
COc1ccc(-c2cc3ccccc3s2)cc1[C@H]1[C@H]2C=CC[C@@H](C)[C@@H]2C(=O)N1Cc1ccccc1,?,?,-1.2%,18.4µM*
COc1cc(-c2nnc(SCC(=O)c3ccc(C)cc3)o2)cc(OC)c1OC,?,-2.6%,5.3%,23.1µM*
O=C(Cc1ccc(Br)cc1)NC1CCSC1=O (stereo not drawn),2.7%,.,3.7%,0.8%
COc1ccccc1CNC(=O)C1CCN(C2=NS(=O)(=O)C(c3ccc(C)c(C)c3)=C2C)CC1,16.4µM*,-0.2%,0.9%,18.4µM*
Cn1ncc(Br)c1NC(=O)c1cc(Cl)cc(Cl)c1,-3.3%,-2.2%,.,-23.9%
SMILES,DT40 TDP1 CPT,ClpP mod,TDP1 block,DT40 TDP1 no CPT
CCOC(=O)[C@H]1[C@H]2COc3ccc(Cl)cc3[C@@H]2N2C(=O)c3cc(F)ccc3NC(=O)[C@@]12C,?,-3.1%,0.0%,?
Cc1ccc(-c2[nH]ncc2/C=C(\C#N)C(=O)NC2CCCCC2)cc1,?,-0.4%,5.1%,20.6µM*
NC(=O)c1ccc(NC(=O)CNC(c2ccccc2)c2ccccc2)cc1,4.3%,1.7%,.,2.8%
Cc1ccc2nc(NC(=O)C3CCN(S(=O)(=O)c4cnc[nH]4)CC3)sc2c1,?,-3.6%,7.9%,16.4µM*
COc1cc(C2Nc3ccccc3C(=O)N2c2ccccc2)c(Br)cc1OCC(=O)O (stereo not drawn),-12.3%,31.6µM*,-3.8%,-20.8%
COc1cccc(-c2nccc(NCc3ccccc3OC)n2)c1,-28.9%,.,.,?
Cc1c(NS(=O)(=O)c2ccc3c(c2)OCCO3)cccc1-c1nc2cccnc2s1,?,0.0%,6.5%,11.6µM*
O=C(c1ccncc1)N(c1ccc2oc3c(c2c1)CCCC3)S(=O)(=O)c1cccc([N+](=O)[O-])c1,-25.6%,-1.9%,3.4%,?
O=C(Nc1ccc(N2CCN(C(=O)c3cccs3)CC2)cc1)c1ccc(F)cc1,-25.3%,.,0.9%,23.1µM*
O=C(CCCCn1c(=O)c2ccccc2n(Cc2ccc(F)cc2Cl)c1=O)NCCc1ccc(Cl)cc1,?,-1.5%,0.9%,?
N#CC[C@H](Cc1ccccc1)N1CC[C@@H](NC(=O)OCc2ccccc2)CCC1=O,?,0.7%,.,?
COC(=O)C1(C(=O)OC)C[C@@H]2CON=C2[C@H]1c1ccccc1,.,.,6.9%,.
O=C(Cc1ccccc1)NCCc1csc2nc(-c3ccc(Cl)cc3)nn12,11.6µM*,-3.9%,5.4%,9.2µM*
O=C(CC1N=C2c3ccccc3N=C(SCc3ccccc3Cl)N2C1=O)NC1CCCCC1 (stereo not drawn),9.2µM*,-4.1%,7.4%,11.6µM*
CCc1ccc2oc(C(=O)NCC(c3ccc(OC)cc3)N3CCCCC3)c(C)c2c1 (stereo not drawn),23.1µM*,-7.4%,8.5%,16.4µM*
O=[N+]([O-])c1ncn(Cc2c(Cl)cccc2Cl)n1,18.4µM*,0.6%,0.0%,?
O=c1[nH]nc(-c2ccc[nH]2)[nH]1,-3.9%,-4.3%,.,0.0%
O=C(NCc1ccc(F)cc1Cl)c1ccc(CSCc2ccccc2Cl)o1,?,-3.3%,2.6%,?
CC(=O)c1c(C)[nH]c(C(=O)OCCOc2ccccc2)c1C,?,.,3.6%,9.2µM*
COc1cc(Cl)ccc1OC1(C)CCN(Cc2ccc(SC)cc2)C1 (stereo not drawn),13µM*,-5.1%,.,18.4µM*
Cc1ccc(-c2noc(CN(C3CCCCC3)S(=O)(=O)c3ccc(Cl)cc3)n2)cc1,25.9µM*,1.0%,1.2%,?

# Screening data from PubChem BioAssay.
